HT1080NT lethal = kills 2HG-producing HT-1080-NT fibrosarcoma cells. HT-1080-NT fibrosarcoma viability, CellTiter-Glo ATP luminescence, 48 h. Potency, µM (doses to about 46.1 µM), hits mostly cytotoxic. 1.6% of 360,000 active. AID 686970;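 also: NT is the 2HG producing partner of a matched IDH1 knockdown line; nearly all actives have a fitted effect of over 55% in size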
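HT-1080-NT fibrosarcoma cells (2HG-overproducing), 750 cells/well in RPMI with 5% FBS, dosed after 2 h and incubated 48 h at 37C. CellTiter-Glo luminescence normalized to DMSO and no-cell wells; concentration-response curves fitted and classed.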
ATXN2 expr inh = ATXN2 expression inhibition. Potency, µM (highest dose often 57 µM), usual class: inhibitors. 0.72% of 360,000 active. HEK-293 ATXN2-luciferase reporter, luminescence, 24 h; also: nearly all actives have a fitted effect of over 55% in size
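qHTS (up to 57 uM final) was run with 24 h compound exposure of reporter cells at 37 °C. Each well was multiplexed: SteadyGlo luminescence measured ATXN2-luciferase expression after a fluorogenic Gly-Phe-AFC viability readout (25 uM final).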
KB-V1 cytotox = kills drug-selected multidrug resistant KB-V1 cells; Potency, µM (series often up to 46.1 µM), most hits filed as cytotoxic; KB-V1 MDR cells viability, CellTiter-Glo, 72 h; 3.4% of 400,000 active; also: nearly all actives have a fitted effect of over 60% in size
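KB-V1 MDR subline cells in DMEM (phenol-red free, 10% FBS) exposed to compounds in qHTS concentration series for 72 h at 37 degrees C. Viability read by CellTiter-Glo luminescence; concentration-effect curves fitted after normalization and correction.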
HT1080 IDH1KD tx = kills HT-1080 cells with IDH1 knockdown. HT-1080 IDH1 knockdown viability, ATP luminescence, 48 h. Potency, µM (top dose mostly 46.1 µM), actives largely listed as cytotoxic. 2% of 360,000 active. AID 686971
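HT-1080-IDH1KD cells (IDH1 knocked down), 750/well in RPMI with 5% FBS, treated with compound 48 h at 37 degrees C. Viability by CellTiter-Glo luminescence, normalised to DMSO and no-cell wells; concentration-response curves classed.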
KB-3-1 cytotox = kills parental KB-3-1 adenocarcinoma cells. KB-3-1 viability, CellTiter-Glo ATP luminescence, 72 h. Potency, µM (series often up to 46.1 µM), most hits filed as cytotoxic. 1.4% of 400,000 active; also: nearly all actives have a fitted effect of over 60% in size
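KB-3-1 cells, DMEM (no phenol red) + 10% FBS; compound by pin transfer, 72 h, 37 °C. Readout: CellTiter-Glo luminescence after 10 min. Data normalized, curve-fitted.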
ATXN viability = cell viability loss in ATXN counter-screen; Potency, µM (highest dose often 56.7 µM), usual class: cytotoxic; 0.49% of 400,000 active; S2 cells (HEK-293 line with an ATXN2-luciferase reporter) viability, CellTiter-Fluor protease fluorescence, 24 h; also: nearly all actives have a fitted effect of over 40% in size
A number is an active result; . = inactive; ? = inconclusive; / = no result shown; [ ] = remark or other dose. This is a sample that favours compounds with a hit; in the whole collection about 6.2% have one here. Calls follow the shape of the dose curve; as a rule, active = well fitted curve in the direction sought with a large enough effect; inconclusive = small, poorly fitted or top-dose-only effect, or another doubt; inactive = no such curve, though single readings can be large; an effect the other way counts as inactive or inconclusive.

SMILES	HT1080NT lethal	ATXN2 expr inh	KB-V1 cytotox	HT1080 IDH1KD tx	KB-3-1 cytotox	ATXN viability
CCC1CSC(Nc2ccc(C(=O)/C=C/c3ccc(Br)cc3)cc2)=N1 (stereo not given)	?	?	?	18.4µM	.	?
CCOc1ccccc1-n1ccnc(NCc2ccc(F)cc2)c1=O	/	.	?	/	.	?
CNc1ccc(C=O)cc1Br	/	/	.	/	.	/
CC(=O)N1CCc2c(sc(NC(=O)c3ccc([N+](=O)[O-])o3)c2C(N)=O)C1	6.51µM	/	.	5.8µM	.	20µM
Cc1ccc(Cl)cc1NC(=O)C(NS(=O)(=O)c1cccc2nsnc12)c1ccccc1 (stereo not given)	/	.	.	/	.	.
Cc1ccc(NS(=O)(=O)c2cc(C(=O)Nc3cccc([N+](=O)[O-])c3)ccc2C)cc1	.	.	15µM	?	.	.
O=C(CN1CCCCC1)Nc1ccc(NC(=O)c2ccccc2Cl)cc1Cl	.	.	4.6µM	.	23µM	.
CCCN1CNc2c(c(=O)[nH]c(=S)n2CCC(C)C)C1	.	/	/	.	/	/
CC(=NO)C1CCC2C3CCC4=CC(=NO)CCC4(C)C3C(=O)CC12C (stereo not given)	.	.	.	.	?	.
O=C(c1ccc(S(=O)(=O)c2cccc(Cl)c2)c([N+](=O)[O-])c1)N1CCN(c2ccccn2)CC1	9.2µM	/	?	20.6µM	?	.
CC(=O)N1N=C(c2ccco2)CC1c1cccs1 (stereo not given)	.	.	.	.	.	.
Cn1c2ccccc2c2cc(C(=O)NNC(=O)CCl)sc21	?	?	?	21µM	?	/
NC(=S)N/N=C/c1cccc(Br)c1	.	.	8.2µM	.	?	.
Nc1ccn([C@@H]2O[C@H](CO)[C@@H](O)[C@@H]2O)c(=O)n1	.	?	.	?	.	.
C=CCn1c(=O)c2c(nc3n2CCN3c2cccc(Cl)c2C)n(C)c1=O	.	.	8.2µM	.	.	.
O=C(Nc1ccccc1)N1CCN(C(=O)c2nsc3ccccc23)CC1	/	/	.	/	.	/
Cc1ccc(/C=N/NC(=O)CCCOc2ccc(Cl)cc2Cl)cc1	14.6µM	.	?	14.6µM	?	?
CC(=O)Nc1ccc(/C=C/c2sc3ccccc3[n+]2CCCCI)cc1	/	/	.	/	.	/
Oc1c(CN2CCc3ccccc3C2)cc(Cl)c2cccnc12	?	5.6µM	?	?	?	4µM
CCOc1ccc(NC(=O)COc2cccc3cccnc23)cc1S(=O)(=O)N1CCCC1	.	/	21µM	?	?	.
Cc1cc(C)cc(NC(=O)c2ccc([N+](=O)[O-])o2)c1	?	?	13µM	16µM	?	?
CC(C)=CCn1c2ccc(NC(=O)Nc3cccnc3)cc2c(=O)n1C	?	.	.	.	.	.
CCN1C/C(=C/c2cccc([N+](=O)[O-])c2)C(=O)/C(=C/c2cccc([N+](=O)[O-])c2)C1	4.11µM	3.16µM	?	3.26µM	.	3.98µM
COc1ccc(CCNC(=O)c2cc3cc(Cl)ccc3nc2N)cc1OC	.	.	.	18µM	.	.
CC(C)c1ccc(Cc2cnc(NC(=O)c3ccc4c(c3)CC(c3ccccc3)OC4=O)s2)cc1 (stereo not given)	/	.	.	/	.	.
SMILES	HT1080NT lethal	ATXN2 expr inh	KB-V1 cytotox	HT1080 IDH1KD tx	KB-3-1 cytotox	ATXN viability
O=C(CCS(=O)(=O)Cc1ccccc1)N1CCc2ccccc2C1	.	.	16µM	.	.	.
O=C(CCc1nc(-c2ccccc2F)no1)NC1CCCCCC1	.	.	16.4µM	.[9.24 µM]	?	.
CC1=CC(=O)C(C(C)C)=C/C1=C(\c1cc(C(C)C)c(OP(=O)(O)O)cc1C)c1ccccc1C(=O)O	?	.	?	23µM	16µM	.
O=C1CC(c2cccc(Br)c2)c2cc3c(cc2N1)CCC3 (stereo not given)	4.47µM	.	7.31µM	4.47µM	18.4µM	?
O=C(Nc1ccc(N2CCN(C(=O)c3ccco3)CC2)cc1)c1ccc(Br)cc1	.	/	.	.	.	.
O=C(CCN1CCOCC1)Nc1c(-c2ccccc2)c2cc(Br)ccc2[nH]c1=O	.	.	.	.	.	.
OCC(O)COc1ccc(Cl)cc1 (stereo not given)	/	/	/	/	/	.
COc1cc(C2CC(=O)Nc3ccc4ccccc4c32)ccc1OC(=O)C(C)C (stereo not given)	/	.	.	/	.	.
CC(=O)Nc1cccc(-n2cc3c(c2-c2ccccc2Cl)c(=O)n(C)c(=O)n3C)c1	/	/	.	/	.	/
Cc1nn2c(NCc3ccccn3)cc(C(C)C)nc2c1-c1ccccc1	.	/	?	?	.	?
COc1ccc(-c2cc3nc(-c4ccccc4)cc(N4CCCC(O)C4)n3n2)cc1 (stereo not given)	?	/	.	20.6µM	.	.
CSc1ccc(C2c3c(-c4ccccc4O)n[nH]c3C(=O)N2Cc2ccncc2)cc1 (stereo not given)	/	.	.	/	13µM	/
O=C(c1ccc2c(c1)OCCO2)C1CCN(C(=O)c2ccc(F)c(F)c2)CC1	.	.	5.8µM	?	?	.
Cc1ccc2[nH]c3c(c2c1)CCC3=O	.	.	?	.	.	.
COc1ccc(N(C(C)C(=O)N2CCCC2)S(C)(=O)=O)cc1 (stereo not given)	.	/	.	.	.	?
Cc1ncc(CO)c(/C=N/Nc2ccc(C(F)(F)F)cn2)c1O	.	6.3µM	.	?	?	.
CCOc1ccc(-c2nc3c(c(CC)nn3-c3ccccc3)c3cc(OC)c(OC)cc23)cc1	/	.	.	/	.	.
CC(Oc1ccccc1)C(=O)N(CCC1=CCCCC1)c1c(N)n(Cc2ccccc2)c(=O)[nH]c1=O (stereo not given)	23µM	.	.	?	.	.
Cc1onc(-c2ccccc2Cl)c1-c1nc(-c2ccccn2)no1	.	.	.	.	.	.
C=CCn1c(CCNC(=O)c2cccs2)nnc1SCC(=O)c1ccc(Br)cc1	.	.	21µM	?	.	?
Cc1c(N2C(=O)/C(=C\C3CC=CCC3)SC2=S)c(=O)n(-c2ccccc2)n1C (stereo not given)	?	.	.	18µM	.	?
CCOC(=O)N1CCN(Cc2ccc3c(c2)CN(C(=O)c2ccc4ncccc4c2)CCO3)CC1	/	/	/	/	/	.
CCC(C)NC(=O)Cn1c(=O)n(Cc2ccc(C(=O)NCc3ccc(C)cc3)cc2)c(=O)c2ccccc21 (stereo not given)	/	.	.	/	.	.
CCOc1cc(CNCc2ccccc2)ccc1OCc1ccc(Cl)cc1	15µM	?	.	?	?	?
Cc1ccc(OCCN2CCN(C(=O)CCC(=O)Nc3nnc(CC(C)C)s3)CC2)cc1	?	.	8.2µM	9.2µM	?	.
COc1ccc(-c2cn3c(C)c(C(=O)Nc4cccc(C)n4)sc3n2)cc1	.	.	20.6µM	.	.	.
CC1CCc2cc(F)ccc2N1C(=O)CSc1nnc(-c2cccs2)n1C (stereo not given)	.	.	7.31µM	.	.	.

From PubChem
